Screening results deposited in PubChem by National Center for Advancing Translational Sciences (NCATS).
HT1080-NT tox – kills 2HG-producing HT-1080-NT fibrosarcoma cells; Potency, µM (series often up to 46.1 µM), inactives show at the top dose activity, negative = less viability, hits mostly cytotoxic; HT-1080-NT fibrosarcoma viability, CellTiter-Glo ATP luminescence, 48 h; AID 686970; 360,000 compounds, 1.6% hits;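 also: NT is the 2HG producing partner of a matched IDH1 knockdown line; potency is read from the fitted curve at half-maximal effect; 0% = DMSO-treated cells and -100% = media-only wells without cells; nearly all actives have a fitted effect of over 55% in size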
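750 cells/well, RPMI + 5% FBS; 2 h settle, compound pin-transfer, 48 h at 37 degrees C. CellTiter-Glo 10 min RT, luminescence. Normalized to DMSO and media-only wells.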
HT1080 IDH1KD tx – HT-1080 IDH1 knockdown cell toxicity (counter line) | AID 686971 | Potency, µM (top dose mostly 46.1 µM), without a hit: at the highest dose activity, negative = toxicity, hits mostly cytotoxic | 360,000 compounds, 2% hits | HT-1080 IDH1 knockdown viability, ATP luminescence, 48 h;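 also: potency is read from the fitted curve at half-maximal effect; 0% = DMSO wells and -100% = cell-free medium wells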
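% activity derives from luminescence (CellTiter-Glo), normalised to DMSO and no-cell wells. HT-1080-IDH1KD cells, 750/well, had 48 h compound exposure at 37 °C.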
ELG1 DNA repair – ELG1-dependent DNA repair inhibition; HEK293T ELG1-luciferase reporter, luminescence, 16 h; DNA damage induced by 5-fluorouridine; 330,000 compounds, 2.3% hits; Potency, µM (series often up to 46.1 µM), for inactives: at the highest dose activity change, negative = inhibition, usual class: inhibitors; also: potency is read from the fitted curve at half-maximal effect; nearly all actives have a fitted effect of over 55% in size
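Luminescence from the luciferase reporter, measured 30 min after ONE-Glo reagent at room temperature, was the read-out. Beforehand, 2,000 cells per well were exposed for 16 hr at 37 °C to 5-fluorouridine together with compound or vehicle.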
DT40 TDP1 CPT – DT40-hTDP1 cell growth loss with CPT | chicken DT40 Tdp1-/-;hTDP1 cells + 20 nM CPT, ATP luminescence, 48 h | Potency, µM (doses to about 46.2 µM), for inactives: top-dose activity change, negative = growth inhibition, hits mostly inhibitors | 420,000 compounds, 12% hits | AID 686979; also: potency is read from the fitted curve at half-maximal effect; nearly all actives have a fitted effect of over 55% in size
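Chicken DT40 Tdp1-/- cells complemented with human TDP1, 400 cells/well, exposed to compounds plus 20 nM camptothecin for at least 48 h at 37 C; viability read as ATP content by CellTiter-Glo luminescence.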
IL-1B inflam inh – blocks inflammasome-driven IL-1 beta release; THP-1 LPS/ATP IL-1B secretion, AlphaLISA, 16 h; active compounds read low; activity change, % at 57.5 µM; 360,000 compounds, 4.7% hits; AID 743279; in the data active = activity change below about -50%; inconclusive = mostly about -30% to -49%
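THP-1 cells pretreated 1 hr with compounds (up to 57.5 uM final), then stimulated with LPS (250 ng/mL final) plus ATP (1.25 mM final); secreted IL-1B measured by AlphaLISA after 16 hr, decreased signal indicating inhibition.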
DT40 TDP1 no CPT – qHTS for Inhibitors of human tyrosyl-DNA phosphodiesterase 1 (TDP1): qHTS in cells in absence of CPT; DT40 Tdp1-/- hTDP1 cells, no CPT, ATP luminescence, 48 h; Potency, µM (doses to about 46.2 µM), without a hit: at the top dose activity change, negative = growth inhibition, usual class: inhibitors; 420,000 compounds, 15% hits; AID 686978, 2013; also: potency is read from the fitted curve at half-maximal effect; nearly all actives have a fitted effect of over 55% in size
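Seeded 400 DT40-hTDP1 cells/well (vehicle DMSO, no 20 nM CPT); pinned compounds; ≥48 hr at 37 °C; CellTiter-Glo luminescence as viability measure.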
* hit, by the source's call; [ ] = another dose, or the depositor's remark. In the library only some 19% were active in any assay of this set; here they are far more common. Unless noted, calls follow the shape of the dose curve; as a rule, active = well fitted curve in the direction sought with a large enough effect; inconclusive = small, poorly fitted or top-dose-only effect, or another doubt; inactive = no such curve, though single readings can be large; an effect the other way counts as inactive or inconclusive. Unless noted, % is scaled to controls: 0 for no effect and ±100 for the full control effect.

For N[C@H](CCCP(=O)(O)O)C(=O)O the results were DT40 TDP1 CPT 4.2% and DT40 TDP1 no CPT -2.9%.
`O=C(COc1ccccc1)N1CCN(c2ccc([N+](=O)[O-])c(N3CCCCC3)c2)CC1` gave HT1080-NT tox 9.1%, HT1080 IDH1KD tx 6.6%, ELG1 DNA repair inconclusive, DT40 TDP1 CPT inconclusive, IL-1B inflam inh -52.6* and DT40 TDP1 no CPT inconclusive.
Screening C[C@H]1CN([C@@H](C)CO)C(=O)c2cccc(NC(=O)Nc3ccc(C(F)(F)F)cc3)c2O[C@@H]1CN(C)S(=O)(=O)c1ccccc1 returned HT1080-NT tox inconclusive, HT1080 IDH1KD tx inconclusive, ELG1 DNA repair inconclusive, DT40 TDP1 CPT inconclusive, IL-1B inflam inh -4.2 and DT40 TDP1 no CPT 20.6µM*.
Screening COc1ccccc1CCn1cnc(Cc2ccccc2)c1C(C)C returned HT1080-NT tox inconclusive, HT1080 IDH1KD tx inconclusive, DT40 TDP1 CPT 7.31µM*, IL-1B inflam inh -51.8* and DT40 TDP1 no CPT 7.31µM*.
Screening Cc1ccc(-n2c(SC3CCOC3=O)nc3ccccc3c2=O)cc1 (centres undefined) returned ELG1 DNA repair 9.9%.
`COc1ccccc1NS(=O)(=O)c1ccc2oc(SC(C)C(=O)N3CCNC3=O)nc2c1` (centres undefined) gave HT1080-NT tox -7.3%, HT1080 IDH1KD tx -18.2%, ELG1 DNA repair 25.9µM*, DT40 TDP1 CPT 14.6µM*, IL-1B inflam inh inconclusive and DT40 TDP1 no CPT inconclusive.
Screening CCOc1ccc(CNC(=O)c2ccc(NC(=O)c3nsc4ccccc34)cc2)cc1 returned DT40 TDP1 CPT inconclusive and DT40 TDP1 no CPT -16.2%.
Screening CC(C)N(Cc1nc(-c2ccc(Cl)cc2)no1)C(=O)c1ccco1 returned DT40 TDP1 CPT inconclusive and DT40 TDP1 no CPT 23.1µM*.
Cc1cc(-c2nnc(CCC(=O)NC(Cc3ccccc3)c3ccccc3)o2)no1 (centres undefined) was read as HT1080-NT tox -0.9%, HT1080 IDH1KD tx 1.8%, ELG1 DNA repair -16.9%, DT40 TDP1 CPT -19.1%, IL-1B inflam inh 10.3 and DT40 TDP1 no CPT -20.0%.
`C[C@@H]1CN([C@H](C)CO)C(=O)c2cc(Br)cnc2O[C@@H]1CN(C)C(=O)c1ccccc1` gave HT1080-NT tox 11.8%, HT1080 IDH1KD tx 5.7%, DT40 TDP1 CPT 2.4%, IL-1B inflam inh 7.6 and DT40 TDP1 no CPT 3.6%.
O=c1[nH][nH]c2c1C(C1CCCCC1)OC(C1CCCCC1)C2 (centres undefined) was read as HT1080-NT tox 16.6%, HT1080 IDH1KD tx 0.5%, DT40 TDP1 CPT inconclusive, IL-1B inflam inh -1.8 and DT40 TDP1 no CPT inconclusive.
`COc1ccc(/C=C2\C(=O)NCC(=O)N2Cc2ccccc2)cc1` gave HT1080-NT tox inconclusive, HT1080 IDH1KD tx inconclusive, ELG1 DNA repair -12.9%, DT40 TDP1 CPT 14.6µM*, IL-1B inflam inh 26.4 and DT40 TDP1 no CPT 20.6µM*.
`CCCC(c1nnnn1Cc1ccc(OC)cc1)N1CCN(c2ccccc2)CC1` (centres undefined) gave HT1080-NT tox -0.5%, HT1080 IDH1KD tx -4.7%, ELG1 DNA repair -7.9%, DT40 TDP1 CPT inconclusive, IL-1B inflam inh 4.4 and DT40 TDP1 no CPT 23.1µM*.
`CC(=O)Nc1cccc(NC(=O)C2(c3cccs3)CCOCC2)c1` gave DT40 TDP1 CPT -0.5% and DT40 TDP1 no CPT -7.0%.
Screening Cc1nc2ccccc2c(=O)n1/N=C/c1cn[nH]c1-c1ccccc1 returned HT1080-NT tox -9.9%, HT1080 IDH1KD tx -9.8%, ELG1 DNA repair inconclusive, DT40 TDP1 CPT inconclusive, IL-1B inflam inh -13.7 and DT40 TDP1 no CPT 14.6µM*.
